Laboratory results taken from PubChem BioAssay (Tox21).
“And” between values parts separate entries of the source, which are not always exact repeats. Identical values can stand only once. Records with an inconclusive call do not appear. Entries that show only a call come without a potency. Some compounds were tested as several samples or in several runs, with calls that do not always agree. The source made the active and inactive calls. Calls come from the whole dose curve; as a rule, active = well fitted cell-killing curve with a large enough effect in the repeat runs; inconclusive = weak or mixed curves, or effect the other way; inactive = flat fitted curve, though single readings scatter.
Note: nearly all actives have a fitted effect of over 50% in size.
Potency is the fitted concentration of half-maximal effect.

Test: qHTS assay to identify small molecule HDAC inhibitors - cell viability counter screen (AID 1259365)
Conditions: HCT-116 viability, CellTiter-Glo ATP luminescence, 2 h; series mostly up to 92.4 µM
Outline: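 Measured quantity is CellTiter-Glo luminescence from wild-type HCT-116 cells after compound incubation of 2hr at 37C, 5% CO2; reagent developed 30min at room temperature.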
For `Cc1cc(C)c(/C=C2\C(=O)Nc3ccccc32)[nH]1`, the Potency was “inactive”. With `CCCCC(CC)CN1CN(CC(CC)CCCC)CC(C)(N)C1` (stereo unspecified) the Potency was “inactive”. For `COC1=C(OC)C(=O)C(CCCCCCCCCCO)=C(C)C1=O`, the Potency was “inactive”. In the case of `CC(=O)c1ccc(C(C)=O)cc1`, the Potency is reported as “inactive”. With `NC(=S)NC(N)=S` the Potency was “inactive”. In the case of `CC(=O)OCC=C(C)C`, the Potency is reported as “inactive”. In the case of `O=C(/C=C/c1ccccc1)OC/C=C/c1ccccc1`, the Potency is reported as “inactive”. In the case of `Cc1c2ccccc2c(C)c2c1ccc1ccccc12`, the Potency is reported as “inactive”. With `CCCCCCCC/C=C\CCCCCCCCN` the Potency was “inactive”. In the case of `CC(C)=CCNc1ncnc2c1ncn2[C@@H]1O[C@H](CO)[C@@H](O)[C@H]1O`, the Potency is reported as “inactive”. With `CN(C)CCN1CCN(c2cccc(Cl)c2)C1=O` the Potency was “inactive”. In the case of `CCCCCCCCCCOC(=O)c1ccccc1C(=O)OCCCCCCCC`, the Potency is reported as “inactive”. With `CC(C)OC(=O)C(O)(CC(=O)O)CC(=O)O` the Potency was “inactive”. For `O=S(=O)(O)c1ccc(Nc2nc(Nc3ccc(/C=C/c4ccc(Nc5nc(Nc6ccc(S(=O)(=O)O)cc6)nc(N(CCO)CCO)n5)cc4S(=O)(=O)O)c(S(=O)(=O)O)c3)nc(N(CCO)CCO)n2)cc1`, the Potency was “inactive”. In the case of `Cc1cccc(C)c1NC(=O)c1ccc(N)cc1`, the Potency is reported as “inactive”. With `CCOC(=O)NNc1ccc(N(CC)CC(C)O)nn1` (stereo unspecified) the Potency was “inactive”. With `CC1(C)[C@@H](O)CC[C@]2(C)[C@H]3C(=O)C=C4[C@@H]5C[C@@](C)(C(=O)O)CC[C@]5(C)CC[C@@]4(C)[C@]3(C)CC[C@@H]12` the Potency was “inactive”. In the case of `O=C(O)Cc1ccccc1Nc1c(Cl)cccc1Cl`, the Potency is reported as “inactive”. With `c1ccsc1` the Potency was “inactive”. For `NC(=O)c1cccc([N+](=O)[O-])c1`, the Potency was “inactive”. With `CCc1cccc(CC)c1NC(=O)CN(CC(=O)O)CC(=O)O` the Potency was “inactive”. In the case of `Clc1sc(Cl)c(Cl)c1Cl`, the Potency is reported as “inactive”. With `CCN(CC)c1ccc2c(-c3ccc(S(=O)(=O)O)cc3S(=O)(=O)[O-])c3ccc(=[N+](CC)CC)cc-3oc2c1` the Potency was 12.6 µM (active). In the case of `OC[C@H]1O[C@H](O[C@H]2O[C@H](CO)[C@@H](O)[C@H](O)[C@H]2O)[C@H](O)[C@@H](O)[C@@H]1O`, the Potency is reported as “inactive”. With `CC(CO)Oc1ccccc1` (stereo unspecified) the Potency was “inactive”. For `COc1c(C)c2c(c(O)c1C/C=C(\C)CCC(=O)OCCN1CCOCC1)C(=O)OC2`, the Potency was “inactive”. With `Nc1cc(Cl)c(O)c(Cl)c1` the Potency was “inactive”. In the case of `CCCc1ccc(OCC(=O)N2CCN(C(=O)COc3ccc(CCC)cc3OC)CC2)c(OC)c1`, the Potency is reported as “inactive”. For `CN(C)Cc1ccccc1O`, the Potency was “inactive”. With `ClCCl` the Potency was “inactive”. With `CCCCCCOC(=O)C(C)CC` (stereo unspecified) the Potency was “inactive”. In the case of `Cc1c(N)cccc1C(F)(F)F`, the Potency is reported as “inactive”. For `COC(=O)Nc1nc2ccc(C(=O)c3ccccc3)cc2[nH]1`, the Potency was “inactive”. In the case of `CCN1C(=O)c2ccccc2C1Nc1ccc(OCCN2CCCCC2)cc1` (stereo unspecified), the Potency is reported as “inactive”. In the case of `CCOc1ccc2ccccc2c1C(=O)N[C@@H]1C(=O)N2[C@@H]1SC(C)(C)[C@@H]2C(=O)O`, the Potency is reported as “inactive”. With `Nc1ccc(C(=O)O)c(O)c1` the Potency was “inactive”. With `O[C@@H]([C@H](O)[C@H](O)CBr)[C@H](O)CBr` the Potency was “inactive”.

Test: qHTS assay to identify small molecule agonists of the sonic hedgehog signaling (Shh) pathway - cell viability counter screen (AID 1259366)
Conditions: NIH/3T3 Gli1-Luc viability, CellTiter-Fluor, 24 h; series mostly up to 92.4 µM
Outline: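 In quantitative high-throughput format, 3T3 Gli1-Luc cells were exposed to compounds for 24hr and multiplexed for viability using CellTiter-Fluor, incubated 1hr at 37C before the fluorescence read.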
For `Cc1cc(C)c(/C=C2\C(=O)Nc3ccccc32)[nH]1`, the Potency was “inactive”. For `COC1=C(OC)C(=O)C(CCCCCCCCCCO)=C(C)C1=O`, the Potency was “inactive”. In the case of `CC(=O)c1ccc(C(C)=O)cc1`, the Potency is reported as “inactive”. In the case of `NC(=S)NC(N)=S`, the Potency is reported as “inactive”. With `CC(=O)OCC=C(C)C` the Potency was “inactive”. For `O=C(/C=C/c1ccccc1)OC/C=C/c1ccccc1`, the Potency was “inactive”. In the case of `Cc1c2ccccc2c(C)c2c1ccc1ccccc12`, the Potency is reported as “inactive and 68.6 µM (active)”. With `CCCCCCCC/C=C\CCCCCCCCN` the Potency was “inactive”. For `CC(C)=CCNc1ncnc2c1ncn2[C@@H]1O[C@H](CO)[C@@H](O)[C@H]1O`, the Potency was 13.3 µM (active). In the case of `CN(C)CCN1CCN(c2cccc(Cl)c2)C1=O`, the Potency is reported as “inactive”. For `CCCCCCCCCCOC(=O)c1ccccc1C(=O)OCCCCCCCC`, the Potency was “inactive”. In the case of `CC(C)OC(=O)C(O)(CC(=O)O)CC(=O)O`, the Potency is reported as “inactive”. With `O=S(=O)(O)c1ccc(Nc2nc(Nc3ccc(/C=C/c4ccc(Nc5nc(Nc6ccc(S(=O)(=O)O)cc6)nc(N(CCO)CCO)n5)cc4S(=O)(=O)O)c(S(=O)(=O)O)c3)nc(N(CCO)CCO)n2)cc1` the Potency was “inactive”. In the case of `Cc1cccc(C)c1NC(=O)c1ccc(N)cc1`, the Potency is reported as “inactive”. With `CCOC(=O)NNc1ccc(N(CC)CC(C)O)nn1` (stereo unspecified) the Potency was “inactive”. For `O=C(O)Cc1ccccc1Nc1c(Cl)cccc1Cl`, the Potency was “inactive”. In the case of `c1ccsc1`, the Potency is reported as “inactive”. In the case of `NC(=O)c1cccc([N+](=O)[O-])c1`, the Potency is reported as “inactive”. In the case of `CCc1cccc(CC)c1NC(=O)CN(CC(=O)O)CC(=O)O`, the Potency is reported as “inactive”. With `Clc1sc(Cl)c(Cl)c1Cl` the Potency was “inactive”. For `CCN(CC)c1ccc2c(-c3ccc(S(=O)(=O)O)cc3S(=O)(=O)[O-])c3ccc(=[N+](CC)CC)cc-3oc2c1`, the Potency was 9.99 µM (active). For `OC[C@H]1O[C@H](O[C@H]2O[C@H](CO)[C@@H](O)[C@H](O)[C@H]2O)[C@H](O)[C@@H](O)[C@@H]1O`, the Potency was “inactive”. For `CC(CO)Oc1ccccc1` (stereo unspecified), the Potency was “inactive”. In the case of `COc1c(C)c2c(c(O)c1C/C=C(\C)CCC(=O)OCCN1CCOCC1)C(=O)OC2`, the Potency is reported as “inactive”. For `CCCc1ccc(OCC(=O)N2CCN(C(=O)COc3ccc(CCC)cc3OC)CC2)c(OC)c1`, the Potency was “inactive”. With `CN(C)Cc1ccccc1O` the Potency was “inactive”. For `ClCCl`, the Potency was “inactive”. For `CCCCCCOC(=O)C(C)CC` (stereo unspecified), the Potency was “inactive”. For `Cc1c(N)cccc1C(F)(F)F`, the Potency was “inactive”. For `COC(=O)Nc1nc2ccc(C(=O)c3ccccc3)cc2[nH]1`, the Potency was “inactive”. With `CCN1C(=O)c2ccccc2C1Nc1ccc(OCCN2CCCCC2)cc1` (stereo unspecified) the Potency was “inactive”. With `CCOc1ccc2ccccc2c1C(=O)N[C@@H]1C(=O)N2[C@@H]1SC(C)(C)[C@@H]2C(=O)O` the Potency was “inactive”. With `Nc1ccc(C(=O)O)c(O)c1` the Potency was “inactive”. In the case of `O[C@@H]([C@H](O)[C@H](O)CBr)[C@H](O)CBr`, the Potency is reported as “inactive”.
